# Screens from PubChem.
# hcDAF12 agonist = H. contortus DAF-12 nuclear receptor activators, primary screen, cell-based, luminescence, HEK293, lit1-tk-luc reporter; HEK293 hcDAF-12 lit1-tk-luc reporter; 0% DMSO, 100% Δ7-dafachronic acid; 370,000 compounds, 1.4% hits; AID 652067, 2013; activation, % at 6.8 µM;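 active means activation above the mean of all tested compounds plus 3 SD, cut at about 5.5% in these data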;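 further: 100% = response to 3 µM Δ7-dafachronic acid high control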
# hgDAF12 agonist = H. glycines DAF-12 receptor agonists, primary screen, cell-based, luminescence, HEK293, GAL4 fusion, UAS-luciferase | HEK293 GAL4-hgDAF12 UAS-luciferase reporter, agonist luminescence; normalized to butyrate control | activation, % at 6.8 µM | 370,000 compounds, 1.8% hits | AID 687014, 2013;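 active means activation above a cutoff set at the mean of all screened compounds plus 3 SD, cut at about 10% in these data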;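 further: 0% = DMSO wells and 100% = sodium butyrate wells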
# ssDAF-12 act = S. stercoralis DAF-12 nuclear receptor activators, primary screen, cell-based, luminescence, HEK293, GRIP1 co-expression, lit1-tk-luc | HEK293 ssDAF-12/GRIP1 lit1-tk-luc reporter; % of 3 µM dafachronic acid response | activation, % at 6.8 µM | 370,000 compounds, 1% hits | AID 652126, 2013;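 active means activation above the mean over all tested compounds plus 3 SD, cut at about 0.9% in these data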;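 further: 0% = DMSO-only wells and 100% = 3 µM delta7-dafachronic acid wells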
# DAX1 inh-1 = DAX1 (NR0B1) inhibitors on StAR promoter, primary screen, cell-based, luminescence, SF-1 (NR5A1), full-length DAX-1 | HEK293T StAR-luciferase reporter, SF-1/DAX-1 repression relief | inhibition, % at 6.8 µM | 370,000 compounds, 1.1% hits | AID 652010, 2013;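 active means inhibition above the mean over all tested compounds plus 3 SD, cut at about 3.6% in these data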;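 further: 0% = DAX-1 cells with DMSO and 100% = cells lacking DAX-1 with DMSO; higher inhibition means more luminescence from relief of DAX-1 repression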
# DAX1 inh-2 = DAX1 (NR0B1) inhibitors, primary screen, cell-based, HEK293, Gal4-DAX1, luciferase luminescence | inhibition, % at 6.75 µM | 340,000 compounds, 0.99% hits | AID 504766, 2011 | HEK293 Gal4-DAX1 luciferase reporter;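 active means inhibition above the mean over all tested compounds plus 3 SD, cut at about 4.2% in these data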;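 further: 0% = DAX1-transfected cells with DMSO and 100% = empty-vector control cells with DMSO; inhibition shows as a rise in luminescence from relieved DAX1 repression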
# LXRb hcDAF ctr = LXR agonists, Gal4 luciferase reporter, confirmation, counter-screen for hcDAF-12 agonist project, cell-based, luminescence, HEK293, H. contortus campaign | shares compounds with hcDAF12 agonist | HEK293 Gal4-LXR tk-luc reporter, 24 h; normalized: DMSO 0%, positive control 100% | activation, % at 6.8 µM | 3,400 tested, under 10 active | AID 743027, 2013;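 active means mean percent activation of the reporter above a cutoff set as the average over tested compounds plus their standard deviation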
# Target sequence (P55055 whole entry, looked up, the tested form may be a part): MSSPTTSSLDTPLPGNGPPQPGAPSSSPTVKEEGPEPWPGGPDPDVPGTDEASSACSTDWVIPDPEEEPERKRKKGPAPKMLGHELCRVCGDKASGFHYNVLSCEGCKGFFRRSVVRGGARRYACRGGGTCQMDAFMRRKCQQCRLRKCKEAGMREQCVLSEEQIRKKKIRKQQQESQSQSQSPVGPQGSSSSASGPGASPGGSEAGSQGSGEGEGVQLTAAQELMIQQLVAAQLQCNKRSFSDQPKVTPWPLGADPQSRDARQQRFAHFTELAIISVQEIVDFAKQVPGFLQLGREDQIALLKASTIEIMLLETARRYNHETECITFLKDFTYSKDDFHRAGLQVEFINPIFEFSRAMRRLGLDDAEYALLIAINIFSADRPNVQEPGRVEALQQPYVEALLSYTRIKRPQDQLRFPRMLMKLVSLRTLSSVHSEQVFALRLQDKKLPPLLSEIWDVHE
# hcDAF12 ag = H. contortus DAF-12 receptor agonists, confirmation, cell-based, luminescence, HEK293, lit1-tk-luc, triplicate; AID 743032, 2013; activation, % at 6.8 µM; shares compounds with hcDAF12 agonist; 3,400 compounds, 61% hits; HEK293 hcDAF-12 lit1-tk-luc reporter; % of Δ7-dafachronic acid response;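 active means mean activation across triplicate tests above the threshold derived from the earlier primary screen, cut at about 5.5% in these data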;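 further: 0% = DMSO only wells and 100% = 3 µM Δ7-dafachronic acid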
# * marks the source's active call; other numbers are inactive results; . = not tested or not shown. Most compounds without a hit are left out; they make up all but 4.1% or so of the library.
SMILES,hcDAF12 agonist,hgDAF12 agonist,ssDAF-12 act,DAX1 inh-1,DAX1 inh-2,LXRb hcDAF ctr,hcDAF12 ag
COc1ccc(CNC(=O)C2Cc3c(-c4ccc5c(c4)OCO5)ccnc3O2)cc1OC (stereo unspecified),-3,-1,-2,-2,.,.,.
CCOc1ccc(NC(=O)C(=S)NC2CCCCC2)cc1,2,3,-1,1,-1,.,.
Cc1ccc(Nc2nnc(SCC(=O)Nc3ccccc3[N+](=O)[O-])s2)cc1,-1,-1,-1,-1,-2,.,.
CC(C)c1[nH]nc2c1C(c1ccccc1)N(c1ccccc1)C2=O (stereo unspecified),1,-3,0,0,.,.,.
N#C/C(=C\c1ccc[nH]1)C(=O)Nc1ccccc1Cl,11*,5,1.2*,3,2,1,12*
COc1ccc(NC(=O)c2cc3ccccc3o2)cc1,7.2*,12*,1,2,2,1,7.3*
Cc1cc(C)c(C)c(S(=O)(=O)N2CCC(C(=O)NCC(c3ccccc3)N(C)C)CC2)c1C (stereo unspecified),-2,-3,-2,0,1,.,.
Cn1cccc1C(=O)C(=O)Nc1cccc(Cl)c1Cl,6.6*,6,0,1,1,1,12*
Fc1ccccc1N=C1NN=C(c2ccccc2)CS1,12*,12*,1.0*,4,1,2,8.5*
CC(=O)n1cc(/C=C2/N=C(c3ccccc3)OC2=O)c2ccccc21,6.7*,2,0,0,2,0,4
CCN(CC)C(=O)Cn1cc(S(=O)(=O)CC(=O)NCCc2ccccc2)c2ccccc21,7.6*,0,-1,-1,-1,0,1
CCOC(=O)[C@@]12CCCC3=C1N(CCC3)C(=O)[C@H]2CC(=O)NCc1ccccc1,-2,-1,-1,0,.,.,.
Cc1ccc(Nc2c(O)nc[nH]c2=O)cc1,0,0,0,-1,1,.,.
Cc1cc(O)ccc1N/C=C(\C#N)c1nc2ccccc2o1,8.8*,0,0,1,0,0,3
O=C(NCC1CCCO1)c1cc2cc(F)ccc2[nH]1 (stereo unspecified),7.1*,2,0,0,1,0,4
Clc1cccc(Nc2nc(-c3cccnc3)cs2)c1,8.9*,11*,1.8*,1,5.4*,1,11*
Cc1nc(NC(=O)c2cccs2)ccc1Br,9.8*,19*,1.6*,2,1,1,11*
CCc1ccccc1C1C(=O)c2ccccc2C1=O,-1,2,-1,1,-1,.,.
COC(=O)c1cc2c(c3c4cc(F)ccc4n(S(=O)(=O)c4cccc(C)c4)c13)C(=O)N(C)C2,2,0,-1,-1,.,.,.
Cc1cc(C(=O)COC(=O)c2ccc(NC(=O)CC#N)cc2)c(C)n1C1CC1,-1,4,-1,3,0,.,.
C[C@H](O)[C@@H]1CN2CCc3c([nH]c4cccc(-c5ccccc5)c34)[C@@H]2C[C@@H]1N(C)C(=O)C1CCCCC1,-3,1,-1,-1,.,.,.
Nc1cc(-c2ccc(Cl)cc2)nn1-c1ccccc1,2,9,-1,1,2,.,.
CCOC(=O)N1CCN(C(=O)c2cc3c(=O)n4cccc(C)c4nc3s2)CC1,7.4*,2,0,0,2,0,3
